# From PubChem BioAssay
# Active and inactive are the calls of the source. Unless noted, how the calls were made is not given here.
# Tests used:
# [1] = anti-His antibody binders, primary screen, artefact control for SMM control protein annotation, biochemical, small-molecule microarray, 635 nm fluorescence (AID 1128); details: anti-His Alexa647 antibody binding, higher = more signal;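 further: score merges feature fluorescence with signal-to-noise for each printed compound spot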
# [2] = test system: Human papillomavirus type 1a E7 protein (residues 1-88); test: HPV1a E7 small-molecule binders, primary screen, biochemical, small-molecule microarray, residues 1-88, 635 nm (AID 1129); details: small-molecule microarray binding, fluorescence 635 nm; higher = more signal
# [3] = biological target: Focal adhesion kinase 1 (Homo sapiens) (UniProt Q05397); test: small-molecule microarray binders of FAK, primary screen, biochemical, 635/667 nm fluorescence, BSA, DTT (AID 1130); details: PTK2 binding, 635 nm fluorescence, higher = more signal;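 further: composite of spot emission at 667 nm and signal to noise over triplicate slides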
# [4] = test system: Fibrinogen (Alexa647-labelled); test: fibrinogen binders on compound microarrays, profiling panel, artefact control for SMM control-protein annotation, biochemical, small-molecule microarray, 635/667 nm fluorescence (AID 1131); details: fibrinogen-A647 binding fluorescence, higher = more signal;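 further: z-score merges 667 nm fluorescence with per-spot signal-to-noise over triplicate slides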
# [5] = biological target: Follistatin (Homo sapiens) (UniProt P19883); test: follistatin binders on small-molecule microarrays, primary screen, biochemical, small-molecule microarray, 635/667 nm fluorescence (AID 1132); details: FST binding, 635 nm fluorescence, higher = more signal
# [6] = biological target: Fibroblast growth factor 2 (Homo sapiens) (UniProt P09038); test: FGF2 binders on small-molecule microarrays, primary screen, biochemical, small-molecule microarray, 635/667 nm fluorescence (AID 1133); details: small-molecule microarray binding, FGF2, fluorescence 635/667; higher = more signal
# [7] = mitochondrial membrane potential change in A549 cells, profiling panel, cell-based, JC-1 fluorescence, basal, 24 h, 100 nL (AID 1138); details: higher = more signal;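 further: A549 lung adenocarcinoma cells under basal conditions with no added stimulus; test concentration not given here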
# Lefty1 = Lefty1 binders on small-molecule microarrays, primary screen, biochemical, small-molecule microarray, 635/667 nm fluorescence (AID 1139); details: small-molecule microarray binding, fluorescence 635/667; higher = more signal
# [8] = test system: wheat germ agglutinin (Triticum aestivum), Alexa647-labelled; test: wheat germ agglutinin binders on compound microarrays, profiling panel, artefact control for SMM control-protein annotation, biochemical, small-molecule microarray, 635/667 nm fluorescence (AID 1140); details: WGA-A647 binding, 635 nm fluorescence, higher = more signal;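 further: score merges 667 nm feature emission with signal to noise over triplicate slides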
# [9] = biological target: Luciferin 4-monooxygenase (Photinus pyralis) (UniProt P08659); test: firefly luciferase enzyme inhibitors, primary screen, biochemical, luminescence, purified enzyme, 2006 set (AID 1141); details: SteadyGlo luminescence, 30 min, higher = more signal, called active from +8 up or from −8 down;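 further: cell-free assay with purified firefly luciferase at 100 ng per well in PBS; test concentration not given here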
# [10] = test system: Wnt5a (protein binding on small-molecule microarray); test: Wnt5a binders on small-molecule microarray, primary screen, biophysical, 635/667 nm fluorescence (AID 1142); details: 635 nm fluorescence, higher = more signal;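 further: fluorescence read at 667 nm with signal to noise per printed feature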
# [11] = cell viability in Huh7 cells, primary screen, cytotoxicity control for HCV replication inhibitor project, CellTiter-Glo luminescence, basal, 48 h (AID 1143); details: Huh7 HCV replicon, higher = more signal, called active from +8 up or from −8 down;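 further: Huh7 hepatoma cells carrying a hepatitis C replication reporter with no stimulus; test concentration not given here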
# [12] = P. aeruginosa biofilm formation inhibitors, primary screen, PAO1 strain, BacTiter-Glo luminescence, LB-PBS (AID 1144); details: 12 h, higher = more signal
# [13] = CREB reporter modulators without forskolin, primary screen, cell-based, PC12, CRE-LacZ reporter, unstimulated (AID 1145); details: no forskolin, luminescence, 4.5 h, higher = more signal, called active from +8 up or from −8 down
# [14] = CREB reporter modulators under forskolin, primary screen, cell-based, PC12, CRE-LacZ reporter, forskolin-stimulated (AID 1146); details: luminescence, 4.5 h, higher = more signal, called active from +8 up or from −8 down;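 further: PC12 cells with 6xCRE LacZ reporter stimulated by forskolin 10 µM; beta-galactosidase reporter signal reflecting CREB driven transcription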
# [15] = biological target: Streptavidin (Streptomyces avidinii) (UniProt P22629); test: streptavidin binders on small-molecule microarray, primary screen, artefact control for SMM compound annotation, biophysical, 635/667 nm fluorescence (AID 1147); details: streptavidin binding, higher = more signal;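 further: signal reflects streptavidin binding to arrayed compounds as a control protein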
# [16] = small-molecule binders of probe aInhba, primary screen, biochemical, small-molecule microarray, 635/667 nm fluorescence (AID 1148); details: higher = more signal;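 further: score merges 667nm spot fluorescence with signal-to-noise for antibody binding to printed compounds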
# Torsin-1A (Homo sapiens) [17] = biological target: Torsin-1A (Homo sapiens) (UniProt O14656); test: torsin A binders from cell lysate, primary screen, small-molecule microarray, wild-type, 635/667 nm (AID 1149); details: COS7 hTOR1A-WT lysate, 635 nm fluorescence, higher = more signal
# Torsin-1A (Homo sapiens) [18] = biological target: Torsin-1A (Homo sapiens) (UniProt O14656); test: small-molecule binders of mutant TOR1A in lysate, primary screen, cell lysate, small-molecule microarray, COS7 lysate, 635/667 nm fluorescence (AID 1150); details: COS7 hTOR1A mutant lysate, 635 nm fluorescence, higher = more signal;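 further: score pools 667 nm emission and signal to noise measuring lysate protein binding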
# [19] = test system: Sonic hedgehog protein (Shh); test: small-molecule binders of Shh protein, primary screen, biochemical, small-molecule microarray, 635/667 nm fluorescence (AID 1151); details: small-molecule microarray binding, 635 nm fluorescence; higher = more signal;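 further: Shh protein binding to compounds spotted on small-molecule microarray slides; score combines spot fluorescence intensity with signal-to-noise across triplicate slides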
# Sequence of Follistatin (Homo sapiens) (P19883 whole entry, looked up): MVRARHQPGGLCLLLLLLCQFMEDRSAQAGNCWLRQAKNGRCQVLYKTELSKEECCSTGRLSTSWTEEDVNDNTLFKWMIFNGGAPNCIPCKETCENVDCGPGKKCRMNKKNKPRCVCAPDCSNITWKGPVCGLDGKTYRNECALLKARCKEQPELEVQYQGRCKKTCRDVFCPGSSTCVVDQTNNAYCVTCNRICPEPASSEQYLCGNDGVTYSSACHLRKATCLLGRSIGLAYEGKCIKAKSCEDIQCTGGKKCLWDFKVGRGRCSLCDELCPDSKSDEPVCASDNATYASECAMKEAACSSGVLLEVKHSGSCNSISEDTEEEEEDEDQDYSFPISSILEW
# Sequence of Fibroblast growth factor 2 (Homo sapiens) (P09038 whole entry, looked up): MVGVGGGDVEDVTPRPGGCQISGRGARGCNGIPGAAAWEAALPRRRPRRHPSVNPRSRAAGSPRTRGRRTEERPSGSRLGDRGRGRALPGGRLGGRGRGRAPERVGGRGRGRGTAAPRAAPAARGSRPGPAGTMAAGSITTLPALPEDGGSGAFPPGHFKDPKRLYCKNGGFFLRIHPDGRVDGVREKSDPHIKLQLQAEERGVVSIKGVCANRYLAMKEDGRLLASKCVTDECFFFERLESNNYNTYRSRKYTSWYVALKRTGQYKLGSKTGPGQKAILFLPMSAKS
# Sequence of Luciferin 4-monooxygenase (Photinus pyralis) (P08659 whole entry, looked up): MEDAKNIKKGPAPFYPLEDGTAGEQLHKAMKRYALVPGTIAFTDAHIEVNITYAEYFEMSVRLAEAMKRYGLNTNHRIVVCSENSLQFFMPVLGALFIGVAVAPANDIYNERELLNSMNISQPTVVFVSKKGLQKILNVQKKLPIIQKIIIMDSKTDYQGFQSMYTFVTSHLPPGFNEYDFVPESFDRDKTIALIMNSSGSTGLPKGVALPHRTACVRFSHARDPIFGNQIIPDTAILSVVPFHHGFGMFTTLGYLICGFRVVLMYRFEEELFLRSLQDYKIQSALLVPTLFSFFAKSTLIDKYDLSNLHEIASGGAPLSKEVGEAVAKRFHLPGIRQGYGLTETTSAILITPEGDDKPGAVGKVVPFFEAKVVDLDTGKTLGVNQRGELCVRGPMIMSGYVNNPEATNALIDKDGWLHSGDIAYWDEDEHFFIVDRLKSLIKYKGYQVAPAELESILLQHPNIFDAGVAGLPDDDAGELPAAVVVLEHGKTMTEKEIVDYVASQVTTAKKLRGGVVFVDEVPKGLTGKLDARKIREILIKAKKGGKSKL
# Sequence of Focal adhesion kinase 1 (Homo sapiens) (Q05397 whole entry, looked up): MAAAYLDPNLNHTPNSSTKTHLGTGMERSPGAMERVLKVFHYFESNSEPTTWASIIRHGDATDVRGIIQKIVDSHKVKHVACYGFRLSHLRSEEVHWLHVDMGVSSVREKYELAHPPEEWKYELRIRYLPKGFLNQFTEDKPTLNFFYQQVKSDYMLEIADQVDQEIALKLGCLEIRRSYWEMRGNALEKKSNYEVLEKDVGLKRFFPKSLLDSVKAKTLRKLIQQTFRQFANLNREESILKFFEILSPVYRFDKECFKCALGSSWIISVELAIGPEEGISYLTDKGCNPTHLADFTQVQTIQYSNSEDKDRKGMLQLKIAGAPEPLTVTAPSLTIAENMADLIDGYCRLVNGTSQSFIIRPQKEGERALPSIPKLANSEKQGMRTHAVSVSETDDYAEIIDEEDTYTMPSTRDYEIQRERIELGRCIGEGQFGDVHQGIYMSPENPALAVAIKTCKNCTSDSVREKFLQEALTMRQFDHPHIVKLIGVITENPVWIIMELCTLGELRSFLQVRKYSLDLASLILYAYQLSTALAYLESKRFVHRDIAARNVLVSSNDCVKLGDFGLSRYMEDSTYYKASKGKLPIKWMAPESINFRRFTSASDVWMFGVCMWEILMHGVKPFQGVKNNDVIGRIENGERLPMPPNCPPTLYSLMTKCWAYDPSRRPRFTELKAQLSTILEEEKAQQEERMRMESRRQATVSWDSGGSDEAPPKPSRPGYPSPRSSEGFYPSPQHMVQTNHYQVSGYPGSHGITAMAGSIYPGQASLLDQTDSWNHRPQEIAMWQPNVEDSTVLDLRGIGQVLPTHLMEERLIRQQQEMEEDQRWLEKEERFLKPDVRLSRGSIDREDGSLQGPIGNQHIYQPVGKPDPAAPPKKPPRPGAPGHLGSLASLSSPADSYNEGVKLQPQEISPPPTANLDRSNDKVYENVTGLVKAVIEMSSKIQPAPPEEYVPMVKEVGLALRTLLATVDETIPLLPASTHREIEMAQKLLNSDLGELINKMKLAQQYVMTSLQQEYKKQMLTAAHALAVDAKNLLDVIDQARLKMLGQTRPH
# Sequence of Torsin-1A (Homo sapiens) (O14656 whole entry, looked up): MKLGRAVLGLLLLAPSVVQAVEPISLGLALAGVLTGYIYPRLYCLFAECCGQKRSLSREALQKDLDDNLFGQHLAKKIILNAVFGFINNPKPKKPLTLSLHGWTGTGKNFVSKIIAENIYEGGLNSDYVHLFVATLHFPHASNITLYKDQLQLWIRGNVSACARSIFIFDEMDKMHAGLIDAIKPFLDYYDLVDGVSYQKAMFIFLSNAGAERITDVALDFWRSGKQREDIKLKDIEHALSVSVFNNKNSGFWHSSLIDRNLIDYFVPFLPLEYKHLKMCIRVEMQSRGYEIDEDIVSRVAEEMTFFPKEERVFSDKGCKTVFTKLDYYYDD
# Sequence of Streptavidin (Streptomyces avidinii) (P22629 whole entry, looked up): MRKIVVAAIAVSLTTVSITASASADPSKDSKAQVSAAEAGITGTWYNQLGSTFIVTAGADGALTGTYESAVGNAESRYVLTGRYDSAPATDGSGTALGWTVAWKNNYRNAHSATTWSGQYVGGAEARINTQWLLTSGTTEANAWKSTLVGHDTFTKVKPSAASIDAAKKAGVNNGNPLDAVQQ
SMILES,composite z-score [1],composite z-score [2],composite z-score [3],composite z-score [4],composite z-score [5],composite z-score [6],z-score [7],composite z-score (Lefty1),composite z-score [8],z-score [9],composite z-score [10],z-score [11],z-score [12],z-score [13],z-score [14],composite z-score [15],composite z-score [16],composite z-score (Torsin-1A (Homo sapiens) [17]),composite z-score (Torsin-1A (Homo sapiens) [18]),composite z-score [19]
CCOC(=O)C[C@H]1[C@H](OC(=O)c2cc3ccccc3oc2=O)[C@@H](NC(=O)CC(C)C)c2cc(OCCCO)ccc2N1C(=O)c1ccccc1,0.615,0.926,0.399,0.595,0.478,0.427,-0.399,0.696,0.634,-0.291 (inactive),0.175,-3.29 (inactive),1.25 (inactive),10.4 (active),-1.37 (inactive),0.131,-0.0986,0.272,0.205,0.595
CCOC(=O)C1=CC[C@@H](c2ccc(C(F)(F)F)cc2)N(S(=O)(=O)c2ccc(C)cc2)[C@H]1c1ccccc1,2.1,1.21,0.81,0.955,0.377,-0.149,-1.9,0.0777,1.22,0.849 (inactive),0.328,-4.89 (inactive),1.43 (inactive),0.986 (inactive),-0.052 (inactive),1.5,0.316,0.504,0.658,0.0252
COCCOC(=O)N1C(=O)[C@@]2(c3ccccc31)[C@H](C(=O)N1CCc3cc(OC)c(OC)cc3C1)[C@H]1C(=O)O[C@H](c3ccccc3)[C@H](c3ccccc3)N1[C@@H]2c1ccc(O)cc1,2.07,1.18,0.381,0.864,1.09,1.26,0.674,0.788,0.74,-5.57 (inactive),0.622,-3.5 (inactive),-0.726 (inactive),-0.0515 (inactive),2.99 (inactive),1.39,-0.0889,1.06,1.31,1.96
COCC(=C=CC[C@@H](O)c1ccc(OCCO)cc1)C[C@@H](O)c1ccccn1,2.32,-0.14,0.359,0.792,0.979,0.249,0.0965,0.517,0.643,-0.501 (inactive),0.117,0.0073 (inactive),0.0661 (inactive),-0.0602 (inactive),2.62 (inactive),0.556,0.0001,0.0308,-0.467,1.04
CN1C(=O)C2C=CC(C(O)c3ccccc3)N(N3CCCCC3)C2C1=O (stereo not given),0.841,1.04,0.352,0.412,0.602,-0.234,0.0958,0.0104,0.573,-0.136 (inactive),0.691,0.573 (inactive),-0.127 (inactive),0.819 (inactive),0.584 (inactive),0.479,0.0301,0.305,1.14,-0.689
COC(=O)[C@@]1(Cc2ccc(F)cc2)[C@H]2c3cc(C(=O)N(C)C)n(Cc4cc(C)n(C)n4)c3C[C@H]2CN1C(=O)c1ccccc1,2.76,1.2,0.646,0.795,0.577,-0.237,-0.013,-0.574,0.537,0.272 (inactive),0.692,-0.617 (inactive),-0.0119 (inactive),0.779 (inactive),0.455 (inactive),0.678,0.302,0.149,0.0322,0.303
C=CC[C@]1(C(=O)N2CCOCC2)N=C(c2ccc(OCCCO)cc2)O[C@H]1c1ccccc1N=[N+]=[N-],2.08,1.26,0.804,0.979,1.14,0.287,-0.0671,-0.0598,1.37,-10.7 (active),0.268,-4.25 (inactive),-0.0153 (inactive),-0.193 (inactive),-1.78 (inactive),0.883,0.122,0.35,0.705,-0.269
[N-]=[N+]=Nc1ccccc1[C@H]1OC(c2ccc(OCCCO)cc2)=N[C@@]1(CCS(=O)(=O)c1ccccc1)C(=O)NCc1ccccc1,1.18,1.24,0.341,1.04,1.34,0.694,0.727,0.152,0.697,-7.61 (inactive),0.768,-2.65 (inactive),0.0905 (inactive),1.26 (inactive),-0.504 (inactive),1.47,0.204,0.503,0.786,0.0239
COc1cc2c(cc1OC)CN(C(=O)[C@H]1[C@@H]3C(=O)O[C@@H](c4ccccc4)[C@@H](c4ccccc4)N3[C@@H](c3ccccc3OCCO)[C@]13C(=O)Nc1ccc(C#CCCO)cc13)CC2,1.1,1.2,0.612,0.871,1.18,1.65,-0.486,1.13,0.524,-0.255 (inactive),0.703,-0.964 (inactive),0.677 (inactive),0.712 (inactive),1.64 (inactive),0.225,-0.0567,-0.0954,0.142,1.75
O=C1O[C@H](c2ccccc2)[C@H](c2ccccc2)N2[C@H]1[C@@H](C(=O)NC[C@H](O)c1ccccc1)[C@]1(C(=O)Nc3ccc(C#CC4=CCCCC4)cc31)[C@H]2c1ccccc1OCCO,1.24,1.19,0.661,0.86,1.1,0.198,-1.76,0.632,1.05,-0.758 (inactive),0.401,-6.13 (inactive),-0.297 (inactive),-0.0784 (inactive),-0.0119 (inactive),0.787,0.0659,0.0585,0.223,0.134
C=C(/C(=C/C[C@H](OC(C)=O)c1ccc(OCCO)cc1)c1cc(C(=O)OC)ccc1OC)C(C)C,1.16,1.08,0.413,0.812,1.13,1.58,1.75,1.55,0.307,-2.33 (inactive),0.269,-2.4 (inactive),-0.357 (inactive),20.7 (active),-0.509 (inactive),1.17,0.0589,0.287,1.98,1.41
CCCCN1CC=CC23O[C@@H]4/C=C\CCCOC(=O)C4[C@H]2C(=O)N(CCCCCO)[C@@H]3C1=O (stereo not given in full),0.688,-1.02,1.31,-0.918,-0.803,-0.573,0.897,-1.12,-0.595,0.686 (inactive),0.0311,-0.103 (inactive),0.0433 (inactive),0.333 (inactive),-0.391 (inactive),-1.43,-0.211,-0.0808,0.777,-0.695
CCCC1(C(=O)OC)C=C2C(=C(c3ccccc3)C(=O)C2C)CN1 (stereo not given),0.295,0.412,0.198,0.453,0.13,-0.299,1.63,0.0496,0.858,1.11 (inactive),0.256,-0.752 (inactive),0.153 (inactive),-0.375 (inactive),0.966 (inactive),0.312,0.27,0.52,0.0656,-0.599
OCCCC1=CC(C2CC2)N(Cc2cccc(OC(F)(F)F)c2)CC1 (stereo not given),-0.103,-0.208,0.227,-2.53,-0.306,-0.338,0.00271,0.32,-0.0444,0.382 (inactive),-0.416,-0.28 (inactive),0.129 (inactive),0.0882 (inactive),0.0103 (inactive),-0.753,-0.213,-0.176,-0.773,1
O=C1O[C@@H](c2ccccc2)[C@@H](c2ccccc2)N2[C@@H](c3ccccc3OCCO)[C@]3(C(=O)Nc4ccccc43)[C@@H](C(=O)O)[C@H]12,0.969,0.718,0.66,0.882,-0.0086,-0.166,-0.184,-0.474,0.56,-1.55 (inactive),0.205,-0.99 (inactive),-0.0695 (inactive),0.568 (inactive),2.62 (inactive),1.38,-0.103,0.332,1.14,0.0546
CC(C)Cc1ccc(CN2CC[C@@H](N)C2)cc1,-0.273,-1.63,-0.0574,-0.0978,-0.304,-0.847,1.85,0.0735,-0.314,0.824 (inactive),-0.544,-3.26 (inactive),-1.53 (inactive),-0.688 (inactive),1.52 (inactive),-1.27,-0.0357,-1.79,-0.677,-0.0963
CO[C@H]1O[C@H](CO)[C@@H](OC(=O)Nc2ccccc2)[C@@H]2OC(=O)[C@@H](Cc3ccc4ccccc4c3)C/C=C/C[C@H](Cc3ccc4ccccc4c3)C(=O)O[C@@H]12,0.79,1.2,1.12,0.768,0.935,0.477,0.461,0.698,0.807,-1.97 (inactive),0.49,-3.61 (inactive),-1.4 (inactive),0.502 (inactive),-0.757 (inactive),0.31,-0.0494,0.643,1.87,0.662
N#Cc1ccc(C(O)C2C=CC3C(=O)N(c4ccccc4)C(=O)C3N2Nc2ccccc2F)cc1 (stereo not given),2.59,1.05,0.152,0.97,0.269,0.191,0.0535,0.284,0.144,1.79 (inactive),0.286,-2.92 (inactive),-0.826 (inactive),-0.107 (inactive),-0.852 (inactive),0.0289,-0.0986,-0.291,-0.301,-0.234
